PubChem BioAssay (NCI)
Compounds without any hit were thinned out: in the full panel of roughly 79,000, 15% have a hit. The source made the active and inactive calls. No stated cut-off is given here; in the data, active means growth inhibition above about 70%; inactive means the rest.

Columns and labels:
[1] = NCI Yeast Anticancer Drug Screen. Data for the sgs1 strain (AID 173);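 further: 0% = growth of vehicle-only control cultures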; settings: S. cerevisiae sgs1 mutant, active compounds read high
Method in brief: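 Screen format: yeast with repair or checkpoint alterations, compound exposure, growth read relative to vehicle.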

[2] = NCI Yeast Anticancer Drug Screen. Data for the mlh1 rad18 strain (AID 175); settings: S. cerevisiae mlh1 rad18 strain growth inhibition, active compounds read high
Method in brief: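 Vehicle-treated cultures served as the reference for growth inhibition in a yeast strain carrying DNA damage repair alterations exposed to each compound.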

[3] = NCI Yeast Anticancer Drug Screen. Data for the rad18 strain (AID 177); settings: S. cerevisiae rad18 mutant growth inhibition, active compounds read high
Method in brief: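 Test articles were incubated with altered yeast defective in DNA damage repair. Results are given as inhibition of growth versus vehicle.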

[4] = NCI Yeast Anticancer Drug Screen. Data for the rad52 strain (AID 147);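 further: 0% = growth of vehicle-treated control cultures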; settings: S. cerevisiae rad52 mutant growth inhibition, active compounds read high
Method in brief: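 Vehicle-treated cultures served as the reference for growth inhibition of compound-exposed yeast bearing a DNA repair mutation.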

[5] = NCI Yeast Anticancer Drug Screen. Data for the wt1 strain (AID 149);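 further: 0% = growth of vehicle-treated wt1 cultures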; settings: S. cerevisiae wt1 strain (SPY 50644) growth inhibition, active compounds read high
Method in brief: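 Yeast wt1 strain exposed to compounds; growth inhibition measured relative to vehicle-treated controls.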

[6] = NCI Yeast Anticancer Drug Screen. Data for the rad50EPP+ strain (AID 151);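 further: 0% = growth of vehicle-treated control cultures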; settings: S. cerevisiae rad50 mutant strain, active compounds read high
Method in brief: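 In this screen, rad50EPP+ yeast were exposed to compounds. Growth inhibition was scored against vehicle-treated controls.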

[7] = NCI Yeast Anticancer Drug Screen. Data for the rad50 strain (AID 155);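 further: 0% = growth of vehicle-only cultures of the same strain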; settings: S. cerevisiae rad50 strain growth inhibition, active compounds read high
Method in brief: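 Yeast carrying a defined DNA repair defect were exposed to test compounds, and growth was compared with vehicle-treated controls to give percent inhibition.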

[8] = NCI Yeast Anticancer Drug Screen. Data for the mec2-1 strain (AID 157); settings: S. cerevisiae mec2-1 strain, active compounds read high
Method in brief: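 Vehicle-treated cultures served as reference for growth inhibition of compound-exposed mec2-1 yeast.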

[9] = NCI Yeast Anticancer Drug Screen. Data for the rad14 strain (AID 159);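 further: 0% = growth of vehicle-treated control cultures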; settings: S. cerevisiae rad14 strain growth inhibition, active compounds read high
Method in brief: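 Yeast cells carrying a defined DNA-repair defect were exposed to compounds, and growth inhibition was calculated relative to vehicle-treated control cultures.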

[10] = NCI Yeast Anticancer Drug Screen. Data for the sgs1 mgt1 strain (AID 161);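 further: 0% = growth of cultures given vehicle only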; settings: S. cerevisiae sgs1 mgt1 strain, active compounds read high
Method in brief: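 Mutant yeast exposed to compound; growth scored against vehicle-only wells.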

[11] = NCI Yeast Anticancer Drug Screen. Data for the CLN2oe strain (AID 163);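 further: 0% = growth of vehicle-only control cultures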; settings: S. cerevisiae CLN2oe strain, active compounds read high
Method in brief: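 Inhibition relative to vehicle-treated yeast is reported. Cells: strain with genetic alteration in cell-cycle control, grown with compound.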

[12] = NCI Yeast Anticancer Drug Screen. Data for the cln2 rad14 strain (AID 165);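 further: 0% = growth equal to vehicle treated cultures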; settings: S. cerevisiae cln2 rad14 strain, active compounds read high
Method in brief: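 Each compound was tested on cln2 rad14 yeast. Inhibition of growth was calculated against vehicle-exposed controls.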

[13] = NCI Yeast Anticancer Drug Screen. Data for the bub3 strain (AID 167); settings: S. cerevisiae bub3 mutant strain, active compounds read high
Method in brief: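 Compounds were applied to a genetically altered yeast strain carrying a cell-cycle control defect. Growth inhibition was scored against vehicle-treated controls.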

[14] = NCI Yeast Anticancer Drug Screen. Data for the wt2 strain (AID 169);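 further: 0% = growth of vehicle-treated yeast cultures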; settings: S. cerevisiae wt2 strain growth inhibition, active compounds read high
Method in brief: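 Inhibition of yeast growth was determined after compound treatment, normalised to controls receiving only vehicle.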

[15] = NCI Yeast Anticancer Drug Screen. Data for the mlh1 strain (AID 171);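 further: 0% = growth of vehicle-treated control cultures of the same strain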; settings: S. cerevisiae mlh1 strain growth inhibition, active compounds read high
Method in brief: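 Vehicle-normalised growth inhibition of a repair- or checkpoint-altered yeast strain following compound treatment.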

[16] = at 5.0 µM (retest, dose inferred, filed as 0.5)
[17] = at 50.0 µM (retest, dose inferred, filed as 5.0)

Measured: growth inhibition

Cc1cc(O)c(C(C)C)cc1SC#N
active: [1]; at 100.0 µM 98% | [2]; [16] 81% | [2]; [17] 99% | [2]; at 50.0 µM 89% | [3]; at 100.0 µM 98%
inactive: [1]; at 1.2 µM -30% | [1]; at 3.7 µM -24% | [1]; at 11.0 µM 65% | [1]; at 33.0 µM 28% | [3]; at 1.2 µM 12% | [3]; at 3.7 µM 2% | [3]; at 11.0 µM 59% | [3]; at 33.0 µM 40%

C/C(=N/NC(=S)Nc1ccccc1C)c1ccccn1
active: [7]; at 50.0 µM 78% | [10]; at 50.0 µM 79.8% | [12]; at 50.0 µM 87.5% | [2]; at 50.0 µM 86.5%
inactive: [4]; at 1.2 µM 2% | [4]; at 3.7 µM 9% | [4]; at 11.0 µM 15% | [4]; at 33.0 µM 17% | [4]; at 100.0 µM 7% | [5]; at 1.2 µM -11% | [5]; at 3.7 µM -10% | [5]; at 11.0 µM -9% | [5]; at 33.0 µM -10% | [5]; at 100.0 µM -8% | [6]; at 1.2 µM 3% | [6]; at 3.7 µM 6% | [6]; at 11.0 µM 13% | [6]; at 33.0 µM 14% | [6]; at 100.0 µM 4% | [7]; at 1.2 µM 1% | [7]; at 3.7 µM 5% | [7]; [16] 9% | [7]; at 11.0 µM -9% | [7]; at 33.0 µM 7% | [7]; [17] 12% | [7]; at 100.0 µM 5% | [8]; at 1.2 µM -3% | [8]; at 3.7 µM -10% | [8]; [16] -40% | [8]; at 11.0 µM -9% | [8]; at 33.0 µM -9% | [8]; [17] 1% | [8]; at 50.0 µM 47% | [8]; at 100.0 µM -6% | [9]; at 1.2 µM -11% | [9]; at 3.7 µM -11% | [9]; at 11.0 µM -11% | [9]; at 33.0 µM -14% | [9]; at 100.0 µM -6% | [10]; [16] -35% | [10]; [17] 15% | [11]; at 1.2 µM -8% | [11]; at 3.7 µM -6% | [11]; at 11.0 µM -9% | [11]; at 33.0 µM -11% | [11]; at 100.0 µM -11% | [12]; [16] 12% | [12]; [17] 14% | [13]; at 1.2 µM -7% | [13]; at 3.7 µM 1% | [13]; [16] -32% | [13]; at 11.0 µM 4% | [13]; at 33.0 µM -2% | [13]; [17] 57% | [13]; at 50.0 µM 65% | [13]; at 100.0 µM -9% | [14]; at 1.2 µM -6% | [14]; at 3.7 µM -6% | [14]; at 11.0 µM -5% | [14]; at 33.0 µM -5% | [14]; at 100.0 µM -5% | [15]; at 1.2 µM -6% | [15]; at 3.7 µM -7% | [15]; at 11.0 µM -5% | [15]; at 33.0 µM -9% | [15]; at 100.0 µM -6% | [2]; [16] -15% | [2]; [17] -1% | [3]; at 1.2 µM 0% | [3]; at 3.7 µM 3% | [3]; at 11.0 µM 3% | [3]; at 33.0 µM -17% | [3]; at 100.0 µM -4%

O=S(=O)(c1ccccc1)N1CN2CN(C1)CN(S(=O)(=O)c1ccccc1)C2
active: [8]; [17] 79%
inactive: [4]; at 1.2 µM -10% | [4]; at 3.7 µM -2% | [4]; at 11.0 µM -15% | [4]; at 33.0 µM -8% | [4]; at 100.0 µM -5% | [5]; at 1.2 µM -3% | [5]; at 3.7 µM 14% | [5]; at 11.0 µM 17% | [5]; at 33.0 µM 11% | [5]; at 100.0 µM 16% | [7]; at 1.2 µM -4% | [7]; at 3.7 µM -7% | [7]; [16] 24% | [7]; at 11.0 µM -10% | [7]; at 33.0 µM -12% | [7]; [17] 38% | [7]; at 50.0 µM -11.5% | [7]; at 100.0 µM -11% | [8]; at 1.2 µM -2% | [8]; at 3.7 µM -6% | [8]; [16] 26% | [8]; at 11.0 µM -19% | [8]; at 33.0 µM 0% | [8]; at 50.0 µM -28% | [8]; at 100.0 µM -10% | [9]; at 1.2 µM -16% | [9]; at 3.7 µM -16% | [9]; at 11.0 µM -30% | [9]; at 33.0 µM -24% | [9]; at 100.0 µM -26% | [10]; [16] -11% | [10]; [17] 4% | [10]; at 50.0 µM -5.55% | [11]; at 1.2 µM 1% | [11]; at 3.7 µM -4% | [11]; at 11.0 µM -6% | [11]; at 33.0 µM 13% | [11]; at 100.0 µM -7% | [12]; [16] 44% | [12]; [17] 52% | [12]; at 50.0 µM -16.4% | [13]; at 1.2 µM -13% | [13]; at 3.7 µM -16% | [13]; [16] 25% | [13]; at 11.0 µM -25% | [13]; at 33.0 µM 3% | [13]; [17] 31% | [13]; at 50.0 µM -29.2% | [13]; at 100.0 µM -21% | [14]; at 1.2 µM -9% | [14]; at 3.7 µM 9% | [14]; at 11.0 µM -14% | [14]; at 33.0 µM -5% | [14]; at 100.0 µM 5% | [15]; at 1.2 µM -16% | [15]; at 3.7 µM -18% | [15]; at 11.0 µM -23% | [15]; at 33.0 µM -18% | [15]; at 100.0 µM -21% | [1]; at 1.2 µM -21% | [1]; at 3.7 µM -19% | [1]; at 11.0 µM -23% | [1]; at 33.0 µM -24% | [1]; at 100.0 µM -19% | [2]; [16] 40% | [2]; [17] 30% | [2]; at 50.0 µM -3.75% | [3]; at 1.2 µM -18% | [3]; at 3.7 µM -14% | [3]; at 11.0 µM -19% | [3]; at 33.0 µM -27% | [3]; at 100.0 µM -36%
